# Results from PubChem BioAssay (NCI).
# Compounds without any hit were thinned out: in the full panel of roughly 79,000, 15% have a hit. Values without a mark were called inactive. Activity calls are given as the source filed them. Rule as the data show it: active = growth inhibition above about 70%; inactive = the rest.
# Tests used:
# [1] = NCI Yeast Anticancer Drug Screen. Data for the rad52 strain (AID 147);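 also: 0% = growth of vehicle-treated control cultures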; details: S. cerevisiae rad52 mutant growth inhibition, active compounds read high
# How it was run: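 Measured: yeast growth inhibition. System: strain with a defined DNA damage repair alteration. Reference: vehicle-treated control cultures.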
# [2] = NCI Yeast Anticancer Drug Screen. Data for the wt1 strain (AID 149);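 also: 0% = growth of vehicle-treated wt1 cultures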; details: S. cerevisiae wt1 strain (SPY 50644) growth inhibition, active compounds read high
# How it was run: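 Measured: growth of wt1 yeast under compound versus vehicle treatment, reported as inhibition.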
# [3] = NCI Yeast Anticancer Drug Screen. Data for the rad50EPP+ strain (AID 151);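 also: 0% = growth of vehicle-treated control cultures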; details: S. cerevisiae rad50 mutant strain, active compounds read high
# How it was run: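 One strain with a rad50 alteration (rad50EPP+) was compound-treated, its growth then compared to that of vehicle controls.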
# [4] = NCI Yeast Anticancer Drug Screen. Data for the mgt1 strain (AID 153); details: S. cerevisiae mgt1 mutant growth inhibition, active compounds read high
# How it was run: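 After exposure of the mgt1 yeast mutant to compound, growth was measured and reported as inhibition compared with vehicle controls.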
# [5] = NCI Yeast Anticancer Drug Screen. Data for the rad50 strain (AID 155);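 also: 0% = growth of vehicle-only cultures of the same strain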; details: S. cerevisiae rad50 strain growth inhibition, active compounds read high
# How it was run: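 Growth of the mutant yeast was measured after compound exposure and referenced to vehicle-treated cultures.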
# [6] = NCI Yeast Anticancer Drug Screen. Data for the mec2-1 strain (AID 157); details: S. cerevisiae mec2-1 strain, active compounds read high
# How it was run: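 Test agents were screened against the mec2-1 yeast strain, with defined DNA repair or cell cycle alteration. Growth was scored as inhibition against vehicle-only controls.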
# [7] = NCI Yeast Anticancer Drug Screen. Data for the CLN2oe strain (AID 163);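 also: 0% = growth of vehicle-only control cultures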; details: S. cerevisiae CLN2oe strain, active compounds read high
# How it was run: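 Here, growth inhibition in a cell-cycle-altered yeast strain after compound exposure was quantified against vehicle control growth.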
# [8] = NCI Yeast Anticancer Drug Screen. Data for the cln2 rad14 strain (AID 165);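 also: 0% = growth equal to vehicle treated cultures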; details: S. cerevisiae cln2 rad14 strain, active compounds read high
# How it was run: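 Growth of compound-exposed yeast (cln2 rad14 genotype) measured and expressed as inhibition relative to vehicle.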
# [9] = NCI Yeast Anticancer Drug Screen. Data for the bub3 strain (AID 167); details: S. cerevisiae bub3 mutant strain, active compounds read high
# How it was run: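 Whole-cell yeast assay. The mutant strain was incubated with compounds, and growth inhibition was determined by comparison with vehicle-treated cells.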
# [10] = NCI Yeast Anticancer Drug Screen. Data for the wt2 strain (AID 169);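 also: 0% = growth of vehicle-treated yeast cultures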; details: S. cerevisiae wt2 strain growth inhibition, active compounds read high
# How it was run: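 Genetically defined yeast strains from a DNA-repair/cell-cycle panel were used. Compound-exposed yeast growth was measured, and the inhibition was calculated relative to vehicle treatment.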
# [11] = NCI Yeast Anticancer Drug Screen. Data for the sgs1 strain (AID 173);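 also: 0% = growth of vehicle-only control cultures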; details: S. cerevisiae sgs1 mutant, active compounds read high
# How it was run: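 Relative growth inhibition, referenced to vehicle, was determined in a yeast strain with a defined alteration affecting DNA damage repair or cell cycle control after compound exposure.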
# [12] = NCI Yeast Anticancer Drug Screen. Data for the mlh1 rad18 strain (AID 175); details: S. cerevisiae mlh1 rad18 strain growth inhibition, active compounds read high
# How it was run: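 In this whole-cell yeast screen, a strain with altered DNA damage repair is challenged with compound, and its growth is measured against matched vehicle-treated controls.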
# [13] = NCI Yeast Anticancer Drug Screen. Data for the rad18 strain (AID 177); details: S. cerevisiae rad18 mutant growth inhibition, active compounds read high
# How it was run: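 Screen uses a yeast strain with a defined lesion in DNA damage repair; compound effect is read as loss of growth compared to untreated vehicle cultures.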
# [14] = NCI Yeast Anticancer Drug Screen. Data for the rad14 strain (AID 159);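 also: 0% = growth of vehicle-treated control cultures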; details: S. cerevisiae rad14 strain growth inhibition, active compounds read high
# How it was run: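 Here, inhibition of yeast growth was measured after compound exposure, using a strain with a genetic defect in DNA damage repair and vehicle-treated cultures as the reference.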
# [15] = NCI Yeast Anticancer Drug Screen. Data for the mlh1 strain (AID 171);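 also: 0% = growth of vehicle-treated control cultures of the same strain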; details: S. cerevisiae mlh1 strain growth inhibition, active compounds read high
# How it was run: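 Here the genetically defined yeast mutant is grown with each compound, and the extent to which its growth falls below that of vehicle-exposed cells is reported.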
# [16] = at 5.0 µM (retest, dose inferred, filed as 0.5)
# [17] = at 50.0 µM (retest, dose inferred, filed as 5.0)
structure (smiles),measurement,setting,value
Cc1cc(Cl)ccc1NC(=O)/C(Cl)=C(/Cl)C(=O)O,growth inhibition,[1]; at 1.2 µM,2%
same,growth inhibition,[1]; at 3.7 µM,6%
same,growth inhibition,[1]; at 11.0 µM,21%
same,growth inhibition,[1]; at 33.0 µM,70% (active)
same,growth inhibition,[1]; at 100.0 µM,99% (active)
same,growth inhibition,[2]; at 1.2 µM,0%
same,growth inhibition,[2]; at 3.7 µM,-1%
same,growth inhibition,[2]; at 11.0 µM,0%
same,growth inhibition,[2]; at 33.0 µM,11%
same,growth inhibition,[2]; at 100.0 µM,99% (active)
same,growth inhibition,[3]; at 1.2 µM,5%
same,growth inhibition,[3]; at 3.7 µM,11%
same,growth inhibition,[3]; at 11.0 µM,25%
same,growth inhibition,[3]; at 33.0 µM,78% (active)
same,growth inhibition,[3]; at 100.0 µM,99% (active)
same,growth inhibition,[4]; at 1.2 µM,0%
same,growth inhibition,[4]; at 3.7 µM,5%
same,growth inhibition,[4]; at 11.0 µM,8%
same,growth inhibition,[4]; at 33.0 µM,29%
same,growth inhibition,[4]; at 100.0 µM,100% (active)
same,growth inhibition,[5]; at 1.2 µM,1%
same,growth inhibition,[5]; at 3.7 µM,6%
same,growth inhibition,[5]; [16],-1%
same,growth inhibition,[5]; at 11.0 µM,16%
same,growth inhibition,[5]; at 33.0 µM,81% (active)
same,growth inhibition,[5]; [17],22%
same,growth inhibition,[5]; at 50.0 µM,99.5% (active)
same,growth inhibition,[5]; at 100.0 µM,99% (active)
same,growth inhibition,[6]; at 1.2 µM,3%
same,growth inhibition,[6]; at 3.7 µM,6%
same,growth inhibition,[6]; [16],3%
same,growth inhibition,[6]; at 11.0 µM,11%
same,growth inhibition,[6]; at 33.0 µM,51%
same,growth inhibition,[6]; [17],23%
same,growth inhibition,[6]; at 50.0 µM,97.7% (active)
same,growth inhibition,[6]; at 100.0 µM,100% (active)
same,growth inhibition,[7]; at 1.2 µM,-1%
same,growth inhibition,[7]; at 3.7 µM,3%
same,growth inhibition,[7]; at 11.0 µM,1%
same,growth inhibition,[7]; at 33.0 µM,11%
same,growth inhibition,[7]; at 100.0 µM,99% (active)
same,growth inhibition,[8]; [16],-4%
same,growth inhibition,[8]; [17],11%
same,growth inhibition,[8]; at 50.0 µM,98.8% (active)
same,growth inhibition,[9]; at 1.2 µM,2%
same,growth inhibition,[9]; at 3.7 µM,4%
same,growth inhibition,[9]; [16],3%
same,growth inhibition,[9]; at 11.0 µM,12%
same,growth inhibition,[9]; at 33.0 µM,56%
same,growth inhibition,[9]; [17],37%
same,growth inhibition,[9]; at 50.0 µM,99.6% (active)
same,growth inhibition,[9]; at 100.0 µM,99% (active)
same,growth inhibition,[10]; at 1.2 µM,0%
same,growth inhibition,[10]; at 3.7 µM,1%
same,growth inhibition,[10]; at 11.0 µM,5%
same,growth inhibition,[10]; at 33.0 µM,18%
same,growth inhibition,[10]; at 100.0 µM,100% (active)
same,growth inhibition,[11]; at 1.2 µM,2%
same,growth inhibition,[11]; at 3.7 µM,2%
same,growth inhibition,[11]; at 11.0 µM,11%
same,growth inhibition,[11]; at 33.0 µM,55%
same,growth inhibition,[11]; at 100.0 µM,99% (active)
same,growth inhibition,[12]; [16],0%
same,growth inhibition,[12]; [17],17%
same,growth inhibition,[12]; at 50.0 µM,99.3% (active)
same,growth inhibition,[13]; at 1.2 µM,-2%
same,growth inhibition,[13]; at 3.7 µM,0%
same,growth inhibition,[13]; at 11.0 µM,11%
same,growth inhibition,[13]; at 33.0 µM,30%
same,growth inhibition,[13]; at 100.0 µM,99% (active)
CN(C)N=Nc1ccc(N(C)C)cc1,growth inhibition,[1]; at 1.2 µM,-1%
same,growth inhibition,[1]; at 3.7 µM,1%
same,growth inhibition,[1]; at 11.0 µM,4%
same,growth inhibition,[1]; at 33.0 µM,16%
same,growth inhibition,[1]; at 100.0 µM,53%
same,growth inhibition,[2]; at 1.2 µM,1%
same,growth inhibition,[2]; at 3.7 µM,-4%
same,growth inhibition,[2]; at 11.0 µM,-3%
same,growth inhibition,[2]; at 33.0 µM,-2%
same,growth inhibition,[2]; at 100.0 µM,5%
same,growth inhibition,[3]; at 1.2 µM,4%
same,growth inhibition,[3]; at 3.7 µM,8%
same,growth inhibition,[3]; at 11.0 µM,31%
same,growth inhibition,[3]; at 33.0 µM,53%
same,growth inhibition,[3]; at 100.0 µM,55%
same,growth inhibition,[4]; at 1.2 µM,-3%
same,growth inhibition,[4]; at 3.7 µM,-3%
same,growth inhibition,[4]; at 11.0 µM,-1%
same,growth inhibition,[4]; at 33.0 µM,19%
same,growth inhibition,[4]; at 100.0 µM,12%
same,growth inhibition,[5]; at 1.2 µM,1%
same,growth inhibition,[5]; at 3.7 µM,1%
same,growth inhibition,[5]; [16],-7%
same,growth inhibition,[5]; at 11.0 µM,3%
same,growth inhibition,[5]; at 33.0 µM,5%
same,growth inhibition,[5]; [17],27%
same,growth inhibition,[5]; at 50.0 µM,82.5% (active)
same,growth inhibition,[5]; at 100.0 µM,14%
same,growth inhibition,[6]; at 1.2 µM,2%
same,growth inhibition,[6]; at 3.7 µM,3%
same,growth inhibition,[6]; [16],-9%
same,growth inhibition,[6]; at 11.0 µM,3%
same,growth inhibition,[6]; at 33.0 µM,7%
same,growth inhibition,[6]; [17],-9%
same,growth inhibition,[6]; at 50.0 µM,16.4%
same,growth inhibition,[6]; at 100.0 µM,9%
same,growth inhibition,[14]; at 1.2 µM,-1%
same,growth inhibition,[14]; at 3.7 µM,0%
same,growth inhibition,[14]; at 11.0 µM,2%
same,growth inhibition,[14]; at 33.0 µM,3%
same,growth inhibition,[14]; at 100.0 µM,7%
same,growth inhibition,[7]; at 1.2 µM,-2%
same,growth inhibition,[7]; at 3.7 µM,-5%
same,growth inhibition,[7]; at 11.0 µM,-2%
same,growth inhibition,[7]; at 33.0 µM,-2%
same,growth inhibition,[7]; at 100.0 µM,-1%
same,growth inhibition,[8]; [16],2%
same,growth inhibition,[8]; [17],8%
same,growth inhibition,[8]; at 50.0 µM,44.1%
same,growth inhibition,[9]; at 1.2 µM,0%
same,growth inhibition,[9]; at 3.7 µM,-3%
same,growth inhibition,[9]; [16],18%
same,growth inhibition,[9]; at 11.0 µM,-7%
same,growth inhibition,[9]; at 33.0 µM,-5%
same,growth inhibition,[9]; [17],33%
same,growth inhibition,[9]; at 50.0 µM,12.3%
same,growth inhibition,[9]; at 100.0 µM,3%
same,growth inhibition,[10]; at 1.2 µM,-1%
same,growth inhibition,[10]; at 3.7 µM,-1%
same,growth inhibition,[10]; at 11.0 µM,0%
same,growth inhibition,[10]; at 33.0 µM,2%
same,growth inhibition,[10]; at 100.0 µM,13%
same,growth inhibition,[15]; at 1.2 µM,-2%
same,growth inhibition,[15]; at 3.7 µM,-3%
same,growth inhibition,[15]; at 11.0 µM,1%
same,growth inhibition,[15]; at 33.0 µM,3%
same,growth inhibition,[15]; at 100.0 µM,10%
same,growth inhibition,[11]; at 1.2 µM,0%
same,growth inhibition,[11]; at 3.7 µM,4%
same,growth inhibition,[11]; at 11.0 µM,6%
same,growth inhibition,[11]; at 33.0 µM,15%
same,growth inhibition,[11]; at 100.0 µM,28%
same,growth inhibition,[12]; [16],23%
same,growth inhibition,[12]; [17],77% (active)
same,growth inhibition,[12]; at 50.0 µM,70.3% (active)
same,growth inhibition,[13]; at 1.2 µM,1%
same,growth inhibition,[13]; at 3.7 µM,1%
same,growth inhibition,[13]; at 11.0 µM,-15%
same,growth inhibition,[13]; at 33.0 µM,11%
same,growth inhibition,[13]; at 100.0 µM,29%
